# ELG1 genotoxic – inducers of genotoxicity in HEK293T ELG1-luciferase cells; HEK293T ELG1-luciferase reporter, luminescence, 16 h; Potency, µM (doses to about 46 µM), inactives show at the highest dose activity change, positive = activation, usual class: activators; 330,000 compounds, 1.3% hits; AID 504466; note: % of control where 0% means no effect; nearly all actives have a fitted effect of over 60% in size
#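 Reporter readout depends on ELG1 protein level, which increases with genetic stress. After 16 hr compound exposure at 37 °C, luciferase activity was quantified using ONE-Glo.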
# uPA surface inh – inhibitors of cell surface uPA generation. cell surface uPA generation assay, qHTS. Potency, µM (top dose mostly 38.3 µM), for the others: at the top dose activity change, negative = inhibition, usual class: inhibitors. 330,000 compounds, 0.31% hits. AID 540303; active = well fitted inhibition curve with a large enough effect; inconclusive = small, poorly fitted or top-dose-only effect; inactive = no such curve, though single readings can be large or run the other way; tested in mouse RAW 264.7 cells; note: % is set by controls: 0 for no effect and ±100 for the full control effect; nearly all actives have a fitted effect of over 55% in size
# FLuc modulator – firefly luciferase modulation, counter-screen for miR-21 project; 360,000 compounds, 6.9% hits; purified FLuc, Km substrates, luminescence inhibition; Potency, µM (titrated, usually from 57.5 µM), without a hit: at the top dose activity change, negative = inhibition, most hits filed as inhibitors;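 note: plate controls were vehicle for no effect and reference inhibitor for full effect; nearly all actives have a fitted effect of over 55% in size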
# Target sequence (P08659 whole entry, looked up): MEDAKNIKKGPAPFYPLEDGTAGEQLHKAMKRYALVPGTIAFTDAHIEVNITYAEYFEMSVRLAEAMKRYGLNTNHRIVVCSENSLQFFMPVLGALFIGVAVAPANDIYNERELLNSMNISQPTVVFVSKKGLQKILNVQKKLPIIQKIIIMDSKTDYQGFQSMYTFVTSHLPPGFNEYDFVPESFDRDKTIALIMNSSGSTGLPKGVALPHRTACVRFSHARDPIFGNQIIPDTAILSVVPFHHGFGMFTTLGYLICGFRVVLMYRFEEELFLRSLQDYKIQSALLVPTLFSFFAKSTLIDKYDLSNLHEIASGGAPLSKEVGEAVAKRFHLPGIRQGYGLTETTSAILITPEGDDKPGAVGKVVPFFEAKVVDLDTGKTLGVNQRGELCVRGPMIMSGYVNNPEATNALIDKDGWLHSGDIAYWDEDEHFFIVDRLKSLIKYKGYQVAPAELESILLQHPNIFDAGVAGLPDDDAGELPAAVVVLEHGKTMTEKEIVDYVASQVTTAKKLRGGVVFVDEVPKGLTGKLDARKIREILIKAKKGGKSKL
#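 Biochemical qHTS of compounds, final roughly 60 µM downward over six points, against 10 nM purified firefly luciferase using Km concentrations of substrates (10 uM D-luciferin, 10 uM ATP) in Tris acetate pH 7.5 buffer; luminescence output.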
# NPC1 prom act – NPC1 promoter activation; Huh7 NPC1 promoter luciferase reporter, 24 h; Potency, µM (doses to about 9.22 µM), inactives show top-dose activation, actives largely listed as activators; 320,000 compounds, 2.4% hits; AID 485313; note: % of control where 0% means no effect; nearly all actives have a fitted effect of over 60% in size
#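 Stably transfected Huh7 (NPC1 promoter→luciferase), 1500 cells/well in Opti-MEM + 10% FBS, 2 h settle, then compound 24 h at 37 °C. Luminescence after 10 min with Amplite reagent.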
# SMN2 splice up – increases expression of the SMN2 splice variant; HEK293 SMN2-luciferase splicing reporter, luminescence, 30-36 h; Potency, µM (top dose mostly 46.1 µM), inactives show at the top dose activity change, positive = activation, actives largely listed as activators; 210,000 compounds, 2.8% hits; AID 1458; note: % of control where 0% means no effect; nearly all actives have a fitted effect of over 55% in size
#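 HEK293 cells carry an SMN2 minigene-luciferase reporter in which exon 7 inclusion puts luciferase in frame. Cells were seeded at 2000 cells/well, attached for 10-12 hours, then exposed to compounds for 30-36 hours at 37C before ONE-Glo luminescence.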
# Rab9 prom act – activates the Rab9 promoter | Huh7 Rab9 promoter-luciferase reporter, luminescence, 24 h | Potency, µM (series often up to 9.22 µM), without a hit: at the highest dose activation, negative = inhibition, usual class: activators | 320,000 compounds, 2.8% hits | AID 485297; note: % of control where 0% means no effect; nearly all actives have a fitted effect of over 60% in size
#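 Steps: seed 1500 Huh7 Rab9-luc cells per well, rest 2 h at 37 °C; add compound in DMSO; incubate 24 h; add luciferase reagent, 10 min ambient; read luminescence.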
# Active calls of the source: *; ? = inconclusive; / = no result shown; [ ] = remark or other dose. Most compounds without a hit are left out; they make up all but 7.3% or so of the library. Unless noted, calls come from the whole dose curve; as a rule, active = well fitted curve in the direction sought with a large enough effect; inconclusive = small, poorly fitted or top-dose-only effect, or another doubt; inactive = no such curve, though single readings can be large; an effect the other way counts as inactive or inconclusive. Potency is the fitted concentration of half-maximal effect.
SMILES,ELG1 genotoxic,uPA surface inh,FLuc modulator,NPC1 prom act,SMN2 splice up,Rab9 prom act
CCc1c(C)sc(NC(=O)c2ccco2)c1C#N,?,-9%,17µM*,?,/,3.5µM*
Cc1ccc(OCC(=O)c2cc(C)n(-c3ccccc3)c2C)c([N+](=O)[O-])n1,-4%,-3%,19µM*,-3%,-58%,-6%
CCOC(=O)c1noc2ncn(CC(=O)Nc3ccc(C)c(F)c3)c(=O)c12,/,/,11%,/,/,/
CC(=O)c1sc(NC(=O)c2c(F)cccc2F)nc1C,8%,1%,-14%,-1%,11%,-6%
Cc1ccccc1-c1nn2c(=O)cc(CN3CCN(C(=O)c4ccccc4Br)CC3)nc2s1,/,/,6%,/,/,/
CCc1ccc(-c2cn3c(n2)sc2cc(C(=O)NC4CCCCC4)ccc23)cc1,/,/,7%,/,/,/
N#C/C(=C\c1ccc(OCC(N)=O)cc1)c1ccccc1,?,-4%,3.8µM*,25%,23%,22%
Cc1ccccc1N=CC1=C(O)c2ccccc2C1=O,?,-10%,0.13µM*,?,8.9µM*,0.25µM*
COc1ccc(NC(=O)c2cc(-c3ccco3)on2)c(OC)c1,18%,2%,5%,20%,/,19%
Cc1oc(C(=O)O)cc1COc1ccc2c3c(c(=O)oc2c1C)CCCC3,2%,/,-4%,9%,5%,11%
CCCNc1nc(NCc2ccccc2OC)c2cnn(C)c2n1,/,/,2%,/,/,/
COc1ccc(-c2nc3c(c4c2C[C@H](c2ccccc2)OC4)CN(C(=O)N[C@@H](C)c2ccccc2)CC3)c(C)c1,/,/,/,/,3%[9.22 µM],/
CCCOc1cccc(C(=O)N2CCCCC2CCN2CCCCC2)c1 (centres undefined),/,/,1%,/,-8%,/
Cc1ccc(C(C2C(=O)CC(C)(C)CC2=O)C2C(=O)CC(C)(C)CC2=O)s1,4%,-4%,21µM*,1%,-2%,0%
COc1ccc2oc(C(=O)OCC(=O)N3C(C)CCCC3C)c(C)c2c1 (centres undefined),4%,1%,?,-1%,/,2%
COc1cccc(/C=C2\Oc3cc(OCC(=O)N4CCCCC4)ccc3C2=O)c1OC,2%,0%,9.5µM*,-5%,/,-7%
O=C(Nc1ccc2c(c1)CCC2)Nc1ccccc1F,0.41µM*,?,0.67µM*,0.45µM*,/,0.63µM*
Clc1ccccc1N=C1NN=C(c2cccs2)CS1,?,6%,12µM*,3.2µM*,8.9µM*,2µM*
CC(NC(=O)/C(=C\c1cccc([N+](=O)[O-])c1)NC(=O)c1ccco1)C(=O)O (centres undefined),-1%,6%,15µM*,-1%,-21%,2%
Cc1ccc(C(=O)Nc2nc(COc3ccccc3)cs2)s1,/,-10%,17µM*,/,-28%,/
O=C(c1ccc2oc(CCCc3ccccc3)nc2c1)N1CCCC1,9.2µM*,3%,8.5µM*,3.2µM*,/,1.8µM*
COc1ccc(OC)c(-c2csc(NC(=O)Cc3cccs3)n2)c1,0%,9%,13µM*,-4%,-22%,-3%
Nc1ccc(-c2nc3ccc(-c4nc5ccc(N)cc5[nH]4)cc3[nH]2)cc1,/,/,/,-5%[46.1 µM],?,10%[46.1 µM]
Cc1ccccc1-c1noc(-c2ccc(Cl)cc2)n1,?,-4%,1.1µM*,4µM*,11µM*,2.8µM*
O=C(Nc1nc(-c2ccccc2)cs1)c1ccc(Br)o1,6%,-2%,24µM*,11%,-5%,20%
O=C1/C(=C/c2ccccn2)COc2ccccc21,-3%,/,8.5µM*,1%,0%,8%
O=C(N/N=C/c1ccncc1)c1cc2c(ccc3ccccc32)o1,3%,9%,?,0%,-10%,4%
COc1ccc(Nc2nc(-c3c[nH]c4ccccc34)cs2)cc1,13%,8%,15µM*,23%,?,20%

# Screening data as filed in PubChem BioAssay.
